The whole screen tested about 390,000 compounds, of which about 17,000 (4.4%) were called active. Entries that show only a call come without a potency. About 8% were inconclusive and are not listed. The call rests on the fitted dose curve; in most records, active means well fitted inhibition curve with a large enough effect; inconclusive means small, poorly fitted or top-dose-only effect; inactive means no such curve, though single readings can be large or run the other way. The sample as a whole holds a higher share of actives than the screen did.
target: Lysine-specific demethylase 4A (Homo sapiens) (UniProt O75164); assay: qHTS Assay for Inhibitors of JMJD2A-Tudor Domain; settings: AlphaScreen JMJD2A-Tudor / H3K4me3 peptide binding; series mostly up to 114 µM; further: nearly all actives have a fitted effect of over 50% in size
Potency means the concentration at half of the fitted maximal effect.

Sequence of Lysine-specific demethylase 4A (Homo sapiens) (O75164 whole entry, looked up, the tested form may be a part): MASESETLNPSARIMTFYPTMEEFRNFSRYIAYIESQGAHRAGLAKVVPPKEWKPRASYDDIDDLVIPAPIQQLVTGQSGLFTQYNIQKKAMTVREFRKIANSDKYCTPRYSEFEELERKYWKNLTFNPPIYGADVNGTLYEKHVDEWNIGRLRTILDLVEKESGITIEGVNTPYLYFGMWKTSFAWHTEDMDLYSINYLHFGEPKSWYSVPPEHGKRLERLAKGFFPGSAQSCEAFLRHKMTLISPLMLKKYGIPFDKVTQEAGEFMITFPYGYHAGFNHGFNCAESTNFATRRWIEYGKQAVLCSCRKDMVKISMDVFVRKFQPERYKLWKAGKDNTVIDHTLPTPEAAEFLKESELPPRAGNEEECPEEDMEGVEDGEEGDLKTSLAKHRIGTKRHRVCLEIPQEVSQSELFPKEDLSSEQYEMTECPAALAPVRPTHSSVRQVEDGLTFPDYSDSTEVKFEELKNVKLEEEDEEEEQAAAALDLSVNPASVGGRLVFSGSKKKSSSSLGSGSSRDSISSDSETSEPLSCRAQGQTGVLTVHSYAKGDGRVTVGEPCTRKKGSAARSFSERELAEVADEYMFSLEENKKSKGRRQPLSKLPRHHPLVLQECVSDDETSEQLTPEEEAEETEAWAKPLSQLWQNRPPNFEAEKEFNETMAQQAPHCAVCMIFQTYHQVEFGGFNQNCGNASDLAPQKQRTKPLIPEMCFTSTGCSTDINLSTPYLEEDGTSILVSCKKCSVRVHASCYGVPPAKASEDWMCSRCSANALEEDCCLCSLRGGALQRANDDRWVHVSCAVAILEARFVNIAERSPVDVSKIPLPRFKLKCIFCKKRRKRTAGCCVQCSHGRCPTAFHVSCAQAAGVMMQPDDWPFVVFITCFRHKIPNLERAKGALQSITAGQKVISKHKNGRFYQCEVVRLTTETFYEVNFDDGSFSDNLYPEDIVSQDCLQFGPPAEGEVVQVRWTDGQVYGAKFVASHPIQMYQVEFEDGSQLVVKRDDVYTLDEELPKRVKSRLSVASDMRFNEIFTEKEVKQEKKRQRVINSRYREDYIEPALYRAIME

| SMILES | Potency |
| --- | --- |
| COc1ccc(CCNC(=O)COC(=O)c2cc(=O)c3ccccc3o2)cc1 | inactive |
| O=C(NC1CC(=O)N(c2ccc(Cl)cc2)C1)C1CCCC1 (stereo not drawn) | inactive |
| COc1cc(Br)c(-c2sc(Nc3ccccc3)n[n+]2-c2ccccc2)cc1OC | inactive |
| CCCCC(CC)CNC(=O)C1CCN(S(=O)(=O)c2cccc3nsnc23)CC1 (stereo not drawn) | inactive |
| COc1cc(OC)c2c(C)cc(=O)oc2c1C(CCN1CCCCC1)c1ccc(N(C)C)cc1 (stereo not drawn) | 39.8 µM (active) |
| COc1ccc(C(=O)COC(=O)CCCC(=O)Nc2cc(C(F)(F)F)ccc2Cl)cc1 | inactive |
| COc1ccc(OC)c(-c2csc(-c3c(N)c(C(=O)c4ccccc4)n4ccccc34)n2)c1 | inactive |
| O=C(CCN1CCc2ccccc2C(O)(c2ccccc2)C1)c1ccc2c(c1)OCCO2 (stereo not drawn) | 79.4 µM (active) |
| CCOCCn1ccc2c(OCC(=O)NCc3ccc(C)cc3)cccc2c1=O | inactive |
| COc1ccc(NC(=O)CCNS(=O)(=O)c2ccc3c(c2)CCCC(=O)N3)cc1Cl | inactive |
| COC(=O)c1cc2occc2n1Cc1nc(-c2ccc(C)cc2)oc1C | inactive |
| Cc1cccc(N2CCN(C(=O)c3oc(=O)c4ccccc4c3-c3ccccc3)CC2)c1C | inactive |
| Cc1nnc(N/N=C/c2ccccn2)[nH]c1=O | 20 µM (active) |
| CCN(CC)S(=O)(=O)c1cccc(NC(=O)c2ccc(S(=O)(=O)N3CCCC3)cc2)c1 | inactive |
| CCOc1cc(/C=C2\C(=N)N3N=C(C)SC3=NC2=O)ccc1OCCOc1ccccc1 | inactive |
| COc1ccc(CCN2C(=O)CC(N3CCC(C(N)=O)CC3)C2=O)cc1OC (stereo not drawn) | inactive |
| COc1ccc(-c2ccc(=O)n(CC(=O)Nc3ccc(Br)cc3F)n2)cc1 | inactive |
| CC(C)NC(=O)c1nn(-c2ccccc2F)nc1CO | inactive |
| CCC(=O)Nc1cccc(C(=O)OCc2cc(=O)n3nc(CC)sc3n2)c1 | inactive |
| O=C(Cn1nnc(-c2ccc3c(c2)OCO3)n1)NCc1ccco1 | inactive |
| O=[N+]([O-])c1ccc(N2CCN(c3ccc(O)cc3)CC2)c(Cl)c1 | 44.7 µM (active) |
| O=S(=O)(Nc1ccc2nc(-c3cccc(Cl)c3)oc2c1)c1ccccc1 | inactive |
| Cc1ccc(C(=O)Nc2ccc3[nH]c(=O)c(=O)[nH]c3c2)cc1 | inactive |
| Cc1ccc(CSc2nnc(-c3cnccn3)n2C)cc1 | inactive |
| COc1ccc(C)cc1-n1c(-c2ccc(C)cc2)cc2c1CC(C)(C)CC2=O | inactive |
| O=C(CCS(=O)(=O)c1cc(Br)cc2c1N(C(=O)C1CC1)CC2)Nc1ccc(C(F)(F)F)cc1 | inactive |
| Cc1ccccc1CSCCNC(=O)C1CCN(S(=O)(=O)Cc2ccccc2)CC1 | inactive |
| NC(=O)c1c(Nc2nc3c(F)cccc3s2)sc2c1CCCC2 | inactive |
